Assay outcomes deposited in PubChem BioAssay by National Center for Advancing Translational Sciences (NCATS).
Giardia FBPA inh: blocks Giardia fructose-bisphosphate aldolase activity; 290,000 compounds, 0.71% hits; A8B2U2; purified Giardia FBPA; Potency, µM (highest dose often 59.6 µM), inactives show at the top dose activity, negative = inhibition, most hits filed as inhibitors; also: potency is read from the fitted curve at half-maximal effect; nearly all actives have a fitted effect of over 55% in size
Target sequence (A8B2U2 whole entry, looked up): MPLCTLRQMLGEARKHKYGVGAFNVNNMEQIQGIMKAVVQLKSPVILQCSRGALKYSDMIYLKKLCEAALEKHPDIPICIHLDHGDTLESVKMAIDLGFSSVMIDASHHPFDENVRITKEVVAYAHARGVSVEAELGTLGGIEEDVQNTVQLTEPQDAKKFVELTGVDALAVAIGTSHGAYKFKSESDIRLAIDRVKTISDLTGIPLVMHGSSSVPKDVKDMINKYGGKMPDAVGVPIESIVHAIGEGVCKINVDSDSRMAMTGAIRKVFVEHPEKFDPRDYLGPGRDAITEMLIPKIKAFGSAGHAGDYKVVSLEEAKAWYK
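40 nM FBPA preincubated 10 min at RT with compound (up to 57.5 uM final), then substrate plus GAPDH/TPI/NAD/arsenate coupling and diaphorase/resazurin added. Fluorescence read after 20 min at RT, 525/598 nm.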
FMDV inh: antivirals against foot and mouth disease virus | FMDV antiviral cell-based qHTS | 410,000 compounds, 1.2% hits | Potency, µM (highest dose often 57.9 µM), inactives show at the highest dose activity change, negative = inhibition, hits mostly inhibitors | AID 1159524; calls by dose curve; tested in HEK293T cells; also: read-out not given here; potency is read from the fitted curve at half-maximal effect; nearly all actives have a fitted effect of over 45% in size
Sm TGR block: inhibitors of Schistosoma mansoni thioredoxin glutathione reductase | Potency, µM (titrated, usually from 114 µM), inactives show at the highest dose activity change, negative = inhibition, usual class: inhibitors | 360,000 compounds, 3% hits | purified TGR, DTNB reduction, TNB absorbance 405 nm | AID 485364 | Q962Y6; also: potency is read from the fitted curve at half-maximal effect; nearly all actives have a fitted effect of over 60% in size
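TGR 20 nM + NADPH 100 uM (dispensed conc.), cpd preinc 15 min RT; start with NADPH (500 uM addition) then DTNB (15 mM addition). Kinetic TNB absorbance, 405 nm filter. Four-parameter Hill fit across titration.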
RE007 growth inh: less growth of the S. pombe RE007 Vpr strain; Potency, µM (titrated, usually from 92.2 µM), for inactives: top-dose activity change, negative = less growth, usual class: inhibitors; S. pombe RE007 Vpr strain, BacTiter-Glo ATP luminescence, 24 h; 360,000 compounds, 0.21% hits; active = well fitted falling curve with a large enough effect; inconclusive = small, poorly fitted or top-dose-only effect; inactive = no such curve, though single readings can be large or run the other way; also: potency is read from the fitted curve at half-maximal effect; nearly all actives have a fitted effect of over 50% in size
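Fission yeast strain RE007, carrying one chromosomally integrated HIV-1 vpr copy, was seeded at OD 0.01 in PMG+AL medium with 23 nL pinned compound. After 24 h at 30 °C and 99% humidity, viability was read by BacTiter-Glo luminescence.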
Tb PYK inh: blocks Trypanosoma brucei pyruvate kinase. Q57TT1. TbPYK enzyme, Kinase-Glo Plus ATP luminescence, 45 min. Potency, µM (titrated, usually from 76.8 µM), without a hit: at the top dose activity, negative = inhibition, hits mostly inhibitors. 410,000 compounds, 0.12% hits. AID 624173; also: potency is read from the fitted curve at half-maximal effect; nearly all actives have a fitted effect of over 50% in size
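Enzyme and substrate buffer are dispensed first and compound is pin-transferred. ADP at 130 uM final then starts the reaction, which runs 45 min at room temperature. Detection reagent is added for 10 min before luminescence is imaged.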
HCMV antiviral: inhibitors of human cytomegalovirus | HFF cells, HCMV-luciferase reporter, 72 h; active compounds read low | activity change, negative = inhibition, % at 57.5 µM | 410,000 compounds, 4.5% hits | AID 1259415; in the data active = activity change below about -60%; inconclusive = no clear call, values can overlap the other calls; inactive = above about -39%
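Two compound doses tested in HFFs infected with HCMV-luciferase, MOI 1 PFU/cell, 72 h at 37C. Lysate luminescence read with OneGlo; data normalized against buffer-only and 10uM Salinomycin inhibitor controls.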
The depositor's hits bear a star; ! = a repeat was not active; [ ] = remark or other dose. In the library only some 7.7% were active in any assay of this set; here they are far more common. Unless noted, calls follow the shape of the dose curve; as a rule, active = well fitted curve in the direction sought with a large enough effect; inconclusive = small, poorly fitted or top-dose-only effect, or another doubt; inactive = no such curve, though single readings can be large; an effect the other way counts as inactive or inconclusive. % is scaled to controls: 0 for no effect and ±100 for the full control effect.

How did COc1ccc(NC(=O)CSc2oc(-c3ccc(F)cc3)nc2S(=O)(=O)c2ccc(C)cc2)c(OC)c1 do in these assays?
FMDV inh: -3%; Sm TGR block: 45µM*; Tb PYK inh: 7%; HCMV antiviral: -8

What do the screens show for `CN1CCN(c2nc3ccccc3nc2C(C#N)C(=O)OC2CCCCC2)CC1` (centres undefined)?
Giardia FBPA inh: 0%; FMDV inh: 10%; Sm TGR block: -2%; RE007 growth inh: 9%; Tb PYK inh: 0%; HCMV antiviral: 13

How did COc1cccc(CNC(=O)c2ccc3c(c2)nc2n3CCCCC2)c1OC do in these assays?
FMDV inh: -6%; Sm TGR block: 4%; Tb PYK inh: -3%; HCMV antiviral: 15

What do the screens show for `CCC(=O)N1N=C(c2ccc(Cl)cc2)CC1c1ccco1` (centres undefined)?
Giardia FBPA inh: 0%; FMDV inh: -12%; Sm TGR block: -6%; RE007 growth inh: -2%; Tb PYK inh: -2%; HCMV antiviral: -4

How did O=C(NCc1ccccc1Cl)c1ccc2c(c1)N(Cc1ccccc1)C(=O)CS2 do in these assays?
FMDV inh: 23%; Sm TGR block: 8%; Tb PYK inh: 2%; HCMV antiviral: -65*

Results for O=C(NCCCN1CCOCC1)c1ccc(-n2nc(C(F)(F)F)cc2-c2cccs2)cc1 ?
Giardia FBPA inh: 4%; FMDV inh: inconclusive; Sm TGR block: 0%; RE007 growth inh: 10%; Tb PYK inh: 2%; HCMV antiviral: -67*

Results for CCc1cccc(C)c1NC(=O)c1cc(S(=O)(=O)N2CCN(c3ccccc3)CC2)ccc1F ?
FMDV inh: inconclusive; Sm TGR block: 4%; Tb PYK inh: 5%; HCMV antiviral: -9

What do the screens show for `COc1cc(C2CC(=O)N3CN(Cc4ccco4)CSC3=C2C#N)ccc1OCc1ccccc1` (centres undefined)?
Giardia FBPA inh: inconclusive; FMDV inh: 0%; Sm TGR block: 0%; RE007 growth inh: 6%; Tb PYK inh: inconclusive; HCMV antiviral: 112

Results for O=[N+]([O-])c1cc(/C=N/NC(=S)Nc2ccccc2Cl)ccc1Cl ?
Giardia FBPA inh: 7%; FMDV inh: -18%; Sm TGR block: -1%; RE007 growth inh: -4%; Tb PYK inh: -5%; HCMV antiviral: 14

What do the screens show for `Cc1ccc(Cl)cc1N1CCN(S(=O)(=O)c2ccc3c(c2)CCCN3C(=O)C2CCC2)CC1`?
FMDV inh: 0%; Sm TGR block: 3%; Tb PYK inh: 1%; HCMV antiviral: 19

What do the screens show for `CCC1=C2CC[C@H]3C(=O)NC(=O)[C@H]3[C@H]2[C@@]2(C)C(=NCCc3c[nH]c4ccccc34)OC(=O)N2C1=O`?
Giardia FBPA inh: 0%

What do the screens show for `O=C(N/N=C/c1sc(N2CCOCC2)nc1-c1ccccc1)c1cccc(S(=O)(=O)N2CCOCC2)c1`?
Giardia FBPA inh: -6%; FMDV inh: -20%; Sm TGR block: -8%; RE007 growth inh: 10%; Tb PYK inh: 0%; HCMV antiviral: -100*

What do the screens show for `CC(C)Oc1cccc(Nc2nccc3c2cc(-c2ccc(C(=O)N(C)C)cc2)n3C)c1`?
HCMV antiviral: 23

What do the screens show for `CC1=NN(Cc2ccccc2)C(=O)C1C(c1ccc(Cl)cc1)C(C#N)C#N` (centres undefined)?
Giardia FBPA inh: -27%; FMDV inh: 28µM*; Sm TGR block: 14µM*; RE007 growth inh: -3%; Tb PYK inh: -13%; HCMV antiviral: -23

How did CN(C)c1ccc(C(CNS(=O)(=O)c2ccc(Br)cc2)N2CCCC2)cc1 (centres undefined) do in these assays?
FMDV inh: -15%; Sm TGR block: -1%; Tb PYK inh: 0%; HCMV antiviral: -1

How did O=C(c1cccc(Cl)c1)n1nc(-c2ccco2)nc1NCc1cccs1 do in these assays?
FMDV inh: 19%; Sm TGR block: -27%; Tb PYK inh: -12%; HCMV antiviral: 32

What do the screens show for `Cc1cc(C)n(-c2nc(C)c(C)c(=O)n2CC(=O)Nc2cccc([N+](=O)[O-])c2)n1`?
FMDV inh: -18%; Sm TGR block: 5%; Tb PYK inh: 1%; HCMV antiviral: -4

Results for CCOC(=O)CCN1C(=O)[C@H]2[C@H]3[C@H](O)[C@H](O)C/C(=N/NC(=O)OCC)[C@@H]3CC[C@@H]2C1=O ?
Giardia FBPA inh: 1%[12.9 µM]

What do the screens show for `Cc1ccc(-c2noc(CCCC(=O)Nc3cccnc3)n2)cc1`?
Giardia FBPA inh: -3%; FMDV inh: inconclusive; Sm TGR block: -7%; RE007 growth inh: -4%; Tb PYK inh: 3%; HCMV antiviral: -63*

Results for CCOC(=O)C1(c2ccccc2)CCN(CCC(C#N)(c2ccccc2)c2ccccc2)CC1 ?
FMDV inh: inconclusive; RE007 growth inh: 1%[18.4 µM]; Tb PYK inh: 0%; HCMV antiviral: -86*

How did CCc1cc(C(=O)NC2CCCc3c2cnn3-c2cccc(C)c2C)n(C)n1 (centres undefined) do in these assays?
Giardia FBPA inh: -10%; FMDV inh: 28µM*; Sm TGR block: -7%; RE007 growth inh: 15%; Tb PYK inh: -1%; HCMV antiviral: -86*

What do the screens show for `O=C(CSc1nncn2c1cc1sccc12)Nc1ccccc1C(F)(F)F`?
FMDV inh: -11%; Sm TGR block: 0%; Tb PYK inh: 7%; HCMV antiviral: -73*

What do the screens show for `CN(C)S(=O)(=O)Oc1ccsc1C(=O)Nc1ccccc1Cl`?
Giardia FBPA inh: 2%; FMDV inh: -23%; Sm TGR block: -6%; RE007 growth inh: -14%; Tb PYK inh: 0%; HCMV antiviral: -13

What do the screens show for `CCS(=O)(=O)c1oc(-c2ccc(F)cc2)nc1S(=O)(=O)c1ccc(Br)cc1`?
FMDV inh: 14µM*; Sm TGR block: 0.63µM*; Tb PYK inh: 3%; HCMV antiviral: -99*

How did CCOC(=O)C1=C(NC(=S)NC(=O)c2ccccc2)c2ccccc2CC1C(C)C (centres undefined) do in these assays?
Giardia FBPA inh: -12%; FMDV inh: 0%; Sm TGR block: -3%; RE007 growth inh: -2%; Tb PYK inh: -2%; HCMV antiviral: -77*

How did Cc1ccc(-n2nnnc2SC(C)C(=O)Nc2ccccc2-c2ccccc2)cc1 (centres undefined) do in these assays?
Giardia FBPA inh: -1%; FMDV inh: -23%; Sm TGR block: 2%; RE007 growth inh: 6%; Tb PYK inh: 0%; HCMV antiviral: -61*

How did O=C(/C=C/Sc1ccccc1)c1ccc(Cl)cc1 do in these assays?
Giardia FBPA inh: 1%; Sm TGR block: 32µM*; RE007 growth inh: inconclusive; Tb PYK inh: 4%; HCMV antiviral: -76*
